Results filed as inconclusive are left out. Calls of active or inactive are those of the source. Calls follow the shape of the dose curve; as a rule, active = well fitted inhibition curve with a large enough effect; inconclusive = small, poorly fitted or top-dose-only effect; inactive = flat fitted curve, though single readings scatter.
% is scaled to controls: 0 for no effect and ±100 for the full control effect; potency is read from the fitted curve at half-maximal effect.

The test in a line: P-glycoprotein substrates identified in KB-8-5-11 adenocarcinoma cell line, qHTS therapeutic library screen (AID 1346987). Also: nearly all actives have a fitted effect of over 65% in size. The conditions noted are these: KB-8-5-11 (P-gp overexpressing) viability, CellTiter-Glo, 72 h; series mostly up to 44.5 µM; activity change, negative = cytotoxicity: at the top concentration. From the text: The ATP-binding cassette transporters P-glycoprotein (P-gp) is known to limit brain penetration of many chemotherapy drugs. […] As such, we developed a high-throughput screen (HTS) to identify substrates of P-gp from a series of chemical libraries including the National Center for Advancing Translational Sciences Pharmaceutical Collection NPC, 2,816 compounds), testing a total of 10,804 compounds, most of which have known mechanisms of action. We used the CellTiter-Glo viability assay to test library compounds against the parental KB-3-1 human cervical adenocarcinoma cell line and the colchicine-selected sub-line KB-8-5-11 that over-expresses P-gp. KB-8-5-11 cells were also tested in the presence of a P-gp inhibitor (tariquidar) to assess reversability of transporter-mediated resistance. Of the tested compounds, a total of 90 P-gp substrates were identified including 55 newly identified P-gp substrates. Substrates were confirmed using an orthogonal killing assay against HEK-293 cells transfected with P-gp. As exemplars, we confirmed that […] (cyclin-dependent kinase inhibitor); AT9283, (Janus kinase 2/3 inhibitor); ispinesib (kinesin spindle protein inhibitor); gedatolisib (PKI-587, phosphoinositide 3-kinase/mammalian target of rampamycin inhibitor); GSK-690693 (AKT inhibitor); and KW-2478 (heat shock protein 90 inhibitor) were substrates , and direct ATPase stimulation was assessed. ABCG2 was also found to confer high levels of resistance to AT9283, GSK-690693 and gedatolisib, while ispinesib, AT7519 and KW-2478 were weaker substrates.
The HeLa derivative cell line, KB-3-1, and its colchicine-selected, P-gp-overexpressing subline, KB-8-5-11 were maintained in DMEM with 10% FCS and Pen/Strep with glutamine at 37 degree C in 5% CO2. For KB-8-5-11 cells, colchicine was added to the medium at a concentration of 100 ng/mL. HEK-293 cells transfected with empty vector (pcDNA) or vector containing human ABCB1 (MDR-19) or ABCG2 (R-5) have been described previously (Robey, Lin, Qiu, Chan & Bates, 2011) and were maintained in EMEM supplemented with 10% FCS, Pen/Strep and glutamine with 2 mg/ml G418 to select for the expression of the transporter. Cultures were confirmed to be free of mycoplasma infection using the MycoAlert Mycoplasma Detection Kit (Lonza, Walkersville, MD). For the screen, assay medium was identical to culture medium except for KB-8-5-11 where colchicine was excluded from the medium.
All cell lines were plated into 1536-well plates at 500 cells/well in 5 uL media. Compounds were then pinned in dose-response using a 1536-head pin tool (Kalypsis, San Diego, CA) and plates were incubated at 37 degree C in 5% CO2 for an additional 72 h. CellTiter-Glo reagent (Promega) was dispensed into the wells, incubated for 5 min and luminescence was read on a ViewLux instrument (Perkin-Elmer). Cytotoxic compounds were defined as those that yielded a curve class of -1.1, -1.2, -2.1, -2.2, -2.3, or -2.4, a maximum response of >50% and an AC50 of < 10 uM. Cherry-picked hits from screening analysis were tested with both the KB pair of cell lines, and the pcDNA (empty vector control) and MDR-19 (P-gp overexpressing) pair were tested, in the absence and presence of tariquidar.
As to `O=C(/C=C\n1cnc(-c2cc(C(F)(F)F)cc(C(F)(F)F)c2)n1)N1CC(F)(F)C1`, the Potency is 0.461 µM (active). Regarding `CC1CCC2C(C(=O)O)=COC(O[C@@H]3O[C@H](CO)[C@@H](O)[C@H](O)[C@H]3O)C12` (stereo not given in full), the “activity change, negative = cytotoxicity” value was -12.9% (inactive). The same measure, in the same setting: under `C/C=C/C=C/C(O)=C1\C(O)=C(C)C(=O)[C@@]2(C)OC(=O)[C@@](C)(NC(=O)/C=C/C(=O)O)[C@@H]12` stands 2.32% [at 17.3 µM] (inactive). For `O=C(c1ccc(/C=C/c2n[nH]c3ccccc23)cc1)N1CCNCC1`, the Potency is 6.51 µM (active). As for `C[C@]12C[C@@H](O)[C@@H]3C[C@@]1(O[C@@H]1O[C@H](CO)[C@@H](O)[C@H](O)[C@H]1O)[C@]3(COC(=O)c1ccccc1)C(=O)O2`, the “outcome” value is “inactive [at 17.3 µM]”. Regarding `O=C(CN1C(=O)C2(CCCC2)NCC1c1cc(F)cc(F)c1)Nc1ccc2c(c1)CC1(C2)C(=O)Nc2ncccc21` (stereo not given), the “activity change, negative = cytotoxicity” value was -0.283% (inactive). Still for that read-out and setting: under `COC(=O)C1=CO[C@@H](O[C@@H]2O[C@H](CO)[C@@H](O)[C@H](O)[C@H]2O)[C@@H]2[C@@](C)(O)[C@@H](OC(=O)/C=C/c3ccc(O)cc3)C[C@]12O` stands 1.48% [at 17.3 µM] (inactive). On to `COC(=O)C1=C2Nc3ccccc3C23CCN2CCCC(C(C)O)(C1)C23` (stereo not given), for which the “activity change, negative = cytotoxicity” value was 0.215% (inactive). In the case of `CN(C)C/C=C/C(=O)Nc1cc2c(Nc3ccc(F)c(Cl)c3)ncnc2cc1OC1CCOC1` (stereo not given), the Potency was 14.6 µM (active).

Turning to `C[C@@H]1CC[C@]2(C(=O)OC3OC(CO)C(O)C(O)C3O)CC[C@]3(C)C(=CCC4[C@@]5(C)CC[C@H](O)[C@](C)(C(=O)O)C5CC[C@]43C)C2[C@]1(C)O` (stereo not given in full), the “outcome” value is “inactive [at 17.3 µM]”. Regarding `COC(=O)C[C@H]1[C@]2(C)C3=C(C)[C@H](c4ccoc4)C[C@H]3O[C@@H]2[C@H](OC(C)=O)C2[C@](C)(C(=O)OC)C=CC(=O)[C@@]21C` (stereo not given in full), the “activity change, negative = cytotoxicity” value is -13.2% [at 17.3 µM] (inactive).

Consider `CCC(COC)n1nnc2c(Nc3ccc(OC)cc3C)nc(C)cc21` (stereo not given), for which the “activity change, negative = cytotoxicity” value was -17.4% (inactive). `C/C=C(\C)C(=O)O[C@@H]1CC2[C@@H](CC=C3C[C@@H](O[C@H]4C[C@H](OC)[C@H](O[C@H]5C[C@H](OC)[C@H](O[C@@H]6O[C@H](C)[C@@H](O[C@H]7C[C@H](OC)[C@H](O[C@@H]8O[C@H](CO)[C@@H](O)[C@H](O)[C@H]8O)[C@@H](C)O7)[C@H](OC)[C@H]6O)[C@@H](C)O5)[C@@H](C)O4)CC[C@@]32C)[C@@]2(O)CC[C@H](C(C)=O)[C@@]12C` (stereo not given in full): the outcome is “inactive [at 9.29 µM]”. Turning to `CC(C)=CCC(O)/C(C)=C/CO[C@@H]1O[C@H](CO)[C@@H](O)[C@H](O)[C@H]1O` (stereo not given in full), the “activity change, negative = cytotoxicity” value was 4.79% (inactive). On the same count and under the same terms, under `C/C(=C\CCC1(C)C2CCC(C2)C1(C)O)C(=O)O` (stereo not given) stands 5.99% (inactive); under `CC(C)c1ccc2c(c1)C(=O)CC1[C@@](C)(C(=O)O)CCC[C@]21C` (stereo not given in full), 7.11% (inactive). Turning to `O=S(=O)(Nc1ccccn1)c1ccc(N=Cc2c(O)[nH]c3ccc4ncsc4c23)cc1`, the outcome is “inactive [at 9.29 µM]”. Take `CC(=O)NCC(=O)N1C2CCC1c1cc(Nc3ncc(C(F)(F)F)c(NC4CCC4)n3)ccc12` (stereo not given): the Potency was 1.84 µM (active).

With `Cn1c(=O)cc(N2CCCC(N)C2)n(Cc2cc(F)ccc2C#N)c1=O` (stereo not given), the “activity change, negative = cytotoxicity” value was 3.03% (inactive). With `CC(/C=C/C1=CC2=CC(=O)C(C)(O)C(O)C2=CO1)=C\C(C)CCO` (stereo not given), the “activity change, negative = cytotoxicity” value was 7.59% (inactive). Turning to `C[C@@H]1CC[C@@]2(OC1)O[C@H]1C[C@H]3[C@@H]4CC=C5C[C@@H](O)CC[C@]5(C)[C@H]4CC[C@]3(C)[C@H]1[C@@H]2C`, the “activity change, negative = cytotoxicity” value is -2.19% [at 17.3 µM] (inactive). The same measure, in the same setting: under `CN(C)CC1CCOC1(c1ccccc1)c1ccccc1` (stereo not given) stands -11.1% [at 17.3 µM] (inactive). Regarding `COc1ncc(Nc2ncc([C@H](C)N3CCN(S(C)(=O)=O)CC3)cc2-c2nc(C)nc(N)n2)cc1F`, the Potency was 9.2 µM (active). As for `C/C(=C\C=C\C(C)C1CCC2(C)C3CCC4C(C)(C)C(=O)CCC45CC35CCC12C)C(=O)O` (stereo not given), the “activity change, negative = cytotoxicity” value was 8.34% [at 17.3 µM] (inactive). With `COC1/C=C/C(C)(O)C(SCC(N)C(=O)O)CC(=O)OC(C)C(C)CC/C=C/1C` (stereo not given), the “activity change, negative = cytotoxicity” value was 6.14% [at 17.3 µM] (inactive). On the same count and under the same terms, the value for `CCOc1ccc(S(=O)(=O)n2c(C)nc3ccccc32)cc1` was -19.3% [at 17.3 µM] (inactive). On to `C=CC[C@]12C[C@@H](OC)C(=O)C(OC)=C1O[C@@H](c1cc(OC)c3c(c1)OCO3)[C@@H]2C`, for which the “activity change, negative = cytotoxicity” value was -13.7% [at 17.3 µM] (inactive). In the case of `CC1OC(OC2CCC3(C)C(CCC4(C)C3CC=C3C5CC(C)(C)CCC5(C(=O)OC5OC(CO)C(O)C(O)C5O)CCC34C(=O)O)C2(C)C)C(O)C(O)C1O` (stereo not given), the “outcome” value was “inactive [at 17.3 µM]”. `COc1c2c(cc3c1-c1c(cc4c(c1OC)OCO4)CC(C)C(C)C3)OCO2` (stereo not given): the “activity change, negative = cytotoxicity” value was -4.87% (inactive). The same measure, in the same setting: the value for `CC1=CC(=O)C(=C(C)C)CC2C1CCC2(C)O` (stereo not given) was -3.42% (inactive); that for `Cc1[nH]c2ccccc2c1CCNC(=O)c1ccccc1F` was -4.47% (inactive); that for `C=C1CCC2C(C(C)(C)O)CCC2(C)CC(O)C(=C)CCC1O` (stereo not given) was 2.39% (inactive).

`CC(=O)O[C@@H]1[C@H](O)[C@@H](O[C@@H]2O[C@@H](C)[C@H](O[C@@H]3OC[C@@H](O)[C@H](O[C@@H]4OC[C@@H](O)[C@H](O)[C@H]4O)[C@H]3O)[C@@H](O[C@@H]3O[C@H](CO)[C@@H](O)[C@H](O)[C@H]3O)[C@H]2O)[C@H](OC(=O)[C@]23CCC(C)(C)C[C@H]2C2=CCC4[C@@]5(C)CC[C@H](O[C@@H]6O[C@H](C(=O)O)[C@@H](O)[C@H](O[C@@H]7OC[C@@H](O)[C@H](O)[C@H]7O)[C@H]6O[C@@H]6O[C@H](CO)[C@H](O)[C@H](O)[C@H]6O)[C@@](C)(C=O)C5CC[C@@]4(C)[C@]2(C)CC3)O[C@@H]1C` (stereo not given in full): the activity change, negative = cytotoxicity was 9.26% [at 5.11 µM] (inactive). Take `CC1(C)CC(=O)C2=C(C1)NC(=S)NC2c1cccc(O)c1` (stereo not given): the Potency was 5.8 µM (active).

`OCc1ccc(O[C@@H]2O[C@H](CO)[C@@H](O)[C@H](O)[C@H]2O)cc1`: the “activity change, negative = cytotoxicity” value was 6.81% (inactive). Consider `CC1CCN(C(=O)CC#N)CC1N(C)c1ncnc2[nH]ccc12` (stereo not given), for which the compound was classed as inactive.

For `COc1ncc(Nc2ncc([C@@H](C)N3CCN(S(C)(=O)=O)CC3)cc2-c2nc(C)nc(N)n2)cc1F`, the Potency is 6.51 µM (active). Regarding `C=C(C(=O)O)[C@H]1C[C@]2(C)[C@@H](O)CC[C@]23O[C@H]1C[C@@H]3C`, the “activity change, negative = cytotoxicity” value is 2.64% (inactive). Turning to `COc1cc(C(=O)O)ccc1OC1OC(CO)C(O)C(O)C1O` (stereo not given), the “activity change, negative = cytotoxicity” value was 0.772% (inactive).

Take `CC[C@H](NC(=O)[C@H](CS(=O)(=O)CC1CC1)N[C@@H](c1ccc(F)cc1)C(F)(F)F)C(=O)C(=O)NC1CC1`: the “activity change, negative = cytotoxicity” value is -17.1% (inactive).
